Experimental findings from PubChem BioAssay AID651791 (National Center for Advancing Translational Sciences (NCATS), 2012) are described below.

Results filed as inconclusive are left out. Active and inactive are the calls of the source. Calls follow the shape of the dose curve; as a rule, active = well fitted inhibition curve with a large enough effect; inconclusive = small, poorly fitted or top-dose-only effect; inactive = no such curve, though single readings can be large or run the other way.

The assay can be described thus: InCell qHTS Assay for Inhibitors of the mTORC1 Signaling Pathway in MEF (Tsc2-/-, p53-/-) Cells: Hit Validation.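 Also: phospho-S6 Ser235/236 signal normalized to propidium iodide cell count per well; nearly all actives have a fitted effect of over 75% in size.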 The following applies: phospho-rpS6 immunofluorescence, 24 h; activity change, negative = inhibition: at 38.3 µM (top of the series).
Potency is read from the fitted curve at half-maximal effect.

As for `CCCCOCc1cc(CN2CCN(c3cccc(Cl)c3)CC2)c(O)c2ncccc12`, the activity change, negative = inhibition is -100%.

`CCC1=Nc2cc(C(=O)NC3CCCC3)ccc2Sc2ccc(Br)cc21`: the activity change, negative = inhibition is -100%.

In the case of `Cc1ccc(CN(Cc2cccn2-c2nnc(N3CCCC3=O)s2)C(=O)Nc2ccccc2C(F)(F)F)cc1`, the activity change, negative = inhibition was -100%.

As for `O=C(Nc1ccccc1)N(Cc1cccc(Cl)c1)c1ccccn1`, the activity change, negative = inhibition was -100%.

As to `Cc1ccc2c(c1)cc(C(=O)Nc1ccccc1C)n2C`, the activity change, negative = inhibition is -18.6%.

Regarding `COc1ccc(CCNC(=O)c2ccc3c(c2)N(Cc2ccccc2)CCS3)cc1OC`, the activity change, negative = inhibition was -100%.

As for `Cc1ccc2c(c1)C(=O)C(=O)N2Cc1ccc(OC(C)C)cc1`, the activity change, negative = inhibition was -16.8%.

Regarding `COc1ccc(N2CCN(C(=O)C3CCN(Cc4nc(-c5ccc(Cl)cc5)oc4C)CC3)CC2)cc1`, the activity change, negative = inhibition is -100%.

In the case of `CCOc1ccccc1Nc1nc(-c2cccc(Cl)c2)c2c(n1)-c1ccccc1OC2`, the activity change, negative = inhibition was -100%.

Take `CCOc1ccc(-c2nc(SCC(=O)c3ccccc3)n[nH]2)cc1`: the activity change, negative = inhibition was -2.9%.

For `CCC1CCc2nc3sc(C(=O)Nc4cccc(F)c4)c(N)c3cc2C1` (stereo not drawn), the activity change, negative = inhibition is -100%.

Regarding `COc1cc(CN(C(=O)COc2ccc(C)c(C)c2)c2ccccn2)cc(OC)c1OC`, the activity change, negative = inhibition is -100%.

`CCn1c(CC2C(=O)N(C)c3ccc(Br)cc32)nc2ccccc2c1=O` (stereo not drawn): the activity change, negative = inhibition was -100%.

Take `CC1=C(C(=O)Nc2ccc(C)cc2C)C(c2cc(Br)ccc2F)n2ncc(C(=O)Nc3ccc(C)cc3)c2N1` (stereo not drawn): the Potency was 14.7 µM (active).

Regarding `COC(=O)c1ccc(Nc2nnc(-c3ccc(C)c(S(=O)(=O)N4CCN(C)CC4)c3)c3ccccc23)cc1`, the activity change, negative = inhibition is -100%.

Turning to `COc1ccc(C2=NS(=O)(=O)N(C)C(C(=O)Nc3ccc(OC(F)(F)F)cc3)=C2)cc1`, the activity change, negative = inhibition was -100%.

For the molecule `CCCn1c2ccc(C)cc2c2nnc(SCCN3CCCCC3)nc21`, the activity change, negative = inhibition was -100%.

With `CCCN1C(=O)C(O)(CC(=O)c2ccc(C(C)C)cc2)c2ccccc21` (stereo not drawn), the activity change, negative = inhibition is -100%.

On to `CN1CCN(C(CNC(=O)C(=O)Nc2cccc(Cl)c2)c2ccc3c(c2)OCO3)CC1` (stereo not drawn), for which the activity change, negative = inhibition is -100%.

With `CC(C)Cc1ccc(S(=O)(=O)N2CCC(c3ccncc3)CC2)cc1`, the activity change, negative = inhibition is -100%.

Regarding `N#Cc1ccc(-c2cccs2)nc1SCc1c(F)cccc1Cl`, the activity change, negative = inhibition is -16.8%.

`CCc1ccc(NC(=O)C2CCCN(S(=O)(=O)c3c(C)noc3/C=C/N(C)C)C2)cc1` (stereo not drawn): the Potency was 14.7 µM (active).

Turning to `Cc1ccc(NC(=O)CCS(=O)(=O)c2ccc3nc(C)sc3c2)cc1`, the activity change, negative = inhibition was -100%.

Turning to `Cn1nc(-c2ccc(OCC(=O)Nc3ccc(Cl)cc3)cc2)c2ccccc2c1=O`, the activity change, negative = inhibition was -100%.

Regarding `O=C(NCCSc1c(-c2ccc(F)cc2)[nH]c2ccccc12)c1ccc(S(=O)(=O)N2CCOCC2)cc1`, the activity change, negative = inhibition is -100%.

In the case of `COc1cc(OC)cc(C(=O)NCc2ccc3c(c2)CCN3C(=O)c2ccccc2)c1`, the activity change, negative = inhibition was -100%.

For the molecule `CCC(C(=O)N1CCN(c2cccc(C)c2C)CC1)n1nc(C)c2sc3ccccc3c2c1=O` (stereo not drawn), the activity change, negative = inhibition is -100%.

Regarding `CCOc1ccccc1NS(=O)(=O)c1ccc(-c2cnc(C3CC3)o2)cc1`, the activity change, negative = inhibition was -100%.

As to `CCOc1ccc(N(C(C)C(=O)Nc2cc(Cl)ccc2OC)S(C)(=O)=O)cc1` (stereo not drawn), the activity change, negative = inhibition was -100%.

Consider `CC1=Nc2cc(C(=O)NC3CCCC3)ccc2Sc2ccc(Br)cc21`, for which the activity change, negative = inhibition was -100%.

In the case of `CCCOc1cccc(C2c3c(-c4ccccc4O)n[nH]c3C(=O)N2Cc2ccco2)c1` (stereo not drawn), the activity change, negative = inhibition was -100%.

As to `COc1ccc(OC)c(C(=O)CC2(O)C(=O)N(Cc3ccccc3C)c3ccccc32)c1` (stereo not drawn), the activity change, negative = inhibition was -100%.

As to `CCOC(=O)c1c(NC(=O)c2cc(CC)on2)sc(C(C)=O)c1C`, the activity change, negative = inhibition is -100%.

Consider `CCOC(=O)N1CCN(Cc2nc3cc(NC(C)=O)ccc3n2C(C)C)CC1`, for which the activity change, negative = inhibition is -100%.

As to `O=C(NCc1ccccc1)c1ccc2c(c1)N(Cc1ccccc1F)C(=O)c1ccccc1S2=O` (stereo not drawn), the activity change, negative = inhibition is -100%.

For `CCOc1ccc(N(CC(=O)Nc2ccccc2CC)S(=O)(=O)c2c(C)noc2C)cc1`, the activity change, negative = inhibition is -100%.

Consider `Cc1cc(C)c(NC(=O)c2sc3nc(C)cc(C)c3c2NC(=O)c2ccccc2)c(C)c1`, for which the activity change, negative = inhibition was -100%.

For `COc1ccc(CC(=O)Nc2sc3c(c2C(=O)Nc2cccc(C)c2)CCCCC3)cc1`, the activity change, negative = inhibition is -17.5%.

`CCOc1cccc(C2CC(=O)Nc3cc4c(cc32)OCCO4)c1` (stereo not drawn): the activity change, negative = inhibition was -14.6%.

Turning to `CCOC(=O)c1cnc2ccc(C)cc2c1Nc1ccc(N(CC)CC)cc1`, the activity change, negative = inhibition is -100%.

For the molecule `COc1ccc(Nc2nc(N)c3cc(OC)c(OC)cc3n2)cc1`, the activity change, negative = inhibition is -100%.

Take `COc1ccc2c(c1)CC(C(=O)Nc1cc(Cl)ccc1C)CO2` (stereo not drawn): the activity change, negative = inhibition is -100%.

With `COc1ccc(C)cc1NC(=O)CSc1ccc(-c2ccccn2)nn1`, the activity change, negative = inhibition is -100%.

For `CCS(=O)(=O)c1oc(-c2ccc(F)cc2)nc1S(=O)(=O)c1ccc(Br)cc1`, the Potency was 3.69 µM (active).

With `CC(C)OCCCn1c(=O)c2ccccc2n2c(-c3ccc(F)cc3)nnc12`, the activity change, negative = inhibition is -100%.

As for `COc1ccc(Cl)cc1NC(=O)CCCS(=O)(=O)c1nc(-c2ccc(OC)c(OC)c2)cc(C(F)(F)F)n1`, the Potency was 14.7 µM (active).

Take `COc1cc2nc(Nc3ccc(C)c(C)c3)nc(N)c2cc1OC`: the activity change, negative = inhibition was -100%.

On to `CCN(c1ccccc1)S(=O)(=O)c1cc(C(=O)Nc2ccc(Br)cc2)ccc1F`, for which the activity change, negative = inhibition was -100%.
